The test system of experiment [1] is Zika virus NS2B-NS3 protease (unlinked complex). Description: Primary screen GU Rhodamine qHTS for Zika virus inhibitors: Unlinked NS2B-NS3 protease assay (AID 1347159). Note: nearly all actives have a fitted effect of over 60% in size. The method in brief: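 Buffer 10 mM Tris-HCl pH 8.0, 0.01% Tween 20. Unlinked protease 25 nM; compound preincubation 15 min, RT, protected from light. Substrate Rhod110, 1.5 microM; ~15% conversion in 15 min.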

The subject of experiment [2] is Zika virus NS2B-NS3 protease (linked construct). Description: Primary screen NINDS Rhodamine qHTS for Zika virus inhibitors (AID 1347160). Note: nearly all actives have a fitted effect of over 55% in size. The essentials:
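Aprotinin served as in-plate control. Conditions: 25 nM linked NS2B-NS3, pH 8.0 Tris buffer, titrated compounds, 15 min preincubation and 15 min reaction with 1.5 microM Rhod110 substrate at room temperature.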

Structures are written as SMILES. Results filed as inconclusive are left out. Values without a mark were called inactive. The source made the active and inactive calls. Calls come from the whole dose curve; as a rule, active = well fitted inhibition curve with a large enough effect; inconclusive = small, poorly fitted or top-dose-only effect; inactive = no such curve, though single readings can be large or run the other way.

For 20 compounds, Potency and activity change, negative = inhibition results are on record in PubChem BioAssay (NCATS).
% is set by controls: 0 for no effect and ±100 for the full control effect; potency is the fitted concentration of half-maximal effect.

Take `CCN1C[C@]2(COC(=O)c3ccccc3N3C(=O)C[C@H](C)C3=O)CC[C@H](OC)[C@@]34[C@@H]5C[C@H]6[C@H](OC)[C@@H]5[C@](O)(C[C@@H]6OC)[C@](O)([C@@H](OC)[C@H]23)[C@@H]14`: the Potency entry in experiment [1] and in experiment [2] was “inactive” in each case.

`COC(=O)C1(C)CCC(O)C2(C)c3c(O)cc(C(C)C)cc3C(O)C(OC(C)=O)C12` (stereo not given): the Potency entry in experiment [1] and in experiment [2] was “inactive” each time.

Take `COc1cc(C(=O)O[C@H]2[C@@H]3C=CO[C@@H](O[C@@H]4O[C@H](CO)[C@@H](O)[C@H](O)[C@H]4O)[C@@H]3[C@@]3(CO)O[C@@H]23)ccc1O`: the Potency result in experiment [1] and in experiment [2] was “inactive” in each case.

Regarding `N#C[C@@H](O[C@@H]1O[C@H](CO[C@@H]2O[C@H](CO)[C@@H](O)[C@H](O)[C@H]2O)[C@@H](O)[C@H](O)[C@H]1O)c1ccccc1`, the Potency result in experiment [1] and in experiment [2] was “inactive” in each case.

For `C/C=C(\C)C(=O)OC1CC2C(CC=C3CC(OC4CC(OC)C(OC5CC(OC)C(OC6OC(C)C(OC7OC(CO)C(O)C(O)C7O)C(OC)C6O)C(C)O5)C(C)O4)CCC32C)C2(O)CCC(C(C)=O)C12C` (stereo not given), the Potency result in experiment [1] and in experiment [2] was “inactive” throughout.

`CCN1C[C@]2(OC(=O)c3ccccc3NC(C)=O)CC[C@H](OC)[C@@]34[C@@H]2C[C@@H]([C@@H]13)[C@@]1(O)C[C@H](OC)[C@H]2C[C@@H]4[C@]1(O)[C@H]2OC`: the Potency entry in experiment [1] and in experiment [2] was “inactive” each time.

Turning to `CC(C)(C)c1cc(C(C)(C)C)c2c(c1)C(O)(C(F)(F)F)C(=O)O2` (stereo not given), the Potency in experiment [1] was 7.94 µM (active); in experiment [2], 12.6 µM (active).

In the case of `COC1C(O)C(OC2CCC3(C=O)C(CCC4C3CCC3(C)C(C5=CC(=O)OC5)CCC43O)C2)OC(C)C1OC1OC(CO)C(O)C(O)C1O` (stereo not given), the Potency entry in experiment [1] and in experiment [2] was “inactive” each time.

As for `C[C@]12CC[C@@H](O)C[C@H]1CC[C@@H]1[C@@H]2CC[C@]2(C)C(=O)CC[C@@H]12`, the Potency entry in experiment [1] and in experiment [2] was “inactive” throughout.

For the compound `C=CC(C)(O)CC/C=C(\C)C(=O)O[C@H]1[C@H](O)[C@@H](CO)O[C@@H](OC(=O)[C@]23CCC(C)(C)CC2C2=CCC4[C@@]5(C)CC[C@H](O[C@@H]6O[C@H](CO[C@@H]7OC[C@H](O)[C@H](O)[C@H]7O[C@@H]7OC[C@@H](O)[C@H](O)[C@H]7O)[C@@H](O)[C@H](O)[C@H]6O)C(C)(C)C5CC[C@@]4(C)[C@]2(C)CC3)[C@@H]1OC1OC(C)C(O[C@@H]2OC[C@@H](O)[C@H](O[C@@H]3OC[C@@H](O)[C@H](O)[C@H]3O)[C@H]2O)C(O)C1O` (stereo not given in full), the activity change, negative = inhibition in experiment [1] is 50.7% [at 19.1 µM]; in experiment [2], 33.2% [at 10.7 µM].

`COC1=CC(=O)O[C@@H](CCc2ccccc2)C1`: the Potency entry in experiment [1] and in experiment [2] was “inactive” in each case.

On to `CCC1NC(=O)C2C(Cl)C(Cl)CN2C(=O)C(C(C)O)NC(=O)CC(c2ccccc2)NC(=O)C(CO)NC1=O` (stereo not given), for which the Potency entry in experiment [1] and in experiment [2] was “inactive” in each case.

In the case of `COc1cc(C)[nH]c(=O)c1CNC(=O)c1c(C)n([C@H](C)C2CCOCC2)c2ccccc12`, the Potency entry in experiment [1] and in experiment [2] was “inactive” each time.

On to `CN(C(=O)Cc1ccccc1)C(CN1CCCC1)c1ccccc1` (stereo not given), for which the Potency result in experiment [1] and in experiment [2] was “inactive” each time.

With `CC[C@H]1CN2CC[C@H]1C[C@@H]2[C@@H](O)c1ccnc2ccc(OC)cc12`, the Potency result in experiment [1] and in experiment [2] was “inactive” in each case.

For the compound `C/C=C(\C)C(=O)OC1C(C)OC(OC2C(C)OC(OC3CCC4(C)C(=CCC5C4CCC4(C)C(C(C)OC6OC(COC7OC(CO)C(O)C(O)C7O)C(O)C(O)C6O)CCC54O)C3)CC2OC)C(O)C1OC` (stereo not given), the Potency result in experiment [1] and in experiment [2] was “inactive” each time.

On to `CC1=C2C(=O)C3[C@@H](CC=C4C[C@@H](O)CC[C@@]43C)[C@@H]2CC[C@]12O[C@@H]1C[C@H](C)CN[C@H]1[C@H]2C` (stereo not given in full), for which the Potency entry in experiment [1] and in experiment [2] was “inactive” each time.

`COC1CC(OC2CCC3(C)C(=CCC4C3CCC3(C)C(C(C)OC5OC(COC6OC(CO)C(O)C(O)C6O)C(O)C(O)C5O)CCC43O)C2)OC(C)C1OC1OC(C)C(O)C(OC)C1O` (stereo not given): the Potency entry in experiment [1] and in experiment [2] was “inactive” in each case.

On to `CC(C)[C@@H](CN1CC[C@@](C)(c2cccc(O)c2)[C@@H](C)C1)NC(=O)[C@H]1Cc2ccc(O)cc2CN1`, for which the Potency result in experiment [1] and in experiment [2] was “inactive” in each case.

For `C/C=C(\C)C(=O)O[C@H]1[C@H](OC(C)=O)[C@]2(CO)[C@H](O)[C@H](O)[C@]3(C)C(=CCC4[C@@]5(C)CC[C@H](O[C@@H]6O[C@H](C(=O)O)[C@@H](O)[C@H](O[C@@H]7OC[C@H](O)[C@H](O[C@@H]8OC[C@H](O)[C@H](O)[C@H]8O)[C@H]7O)[C@H]6O[C@@H]6O[C@H](CO)[C@@H](O)[C@H](O)[C@H]6O)C(C)(C)C5CC[C@]43C)[C@@H]2CC1(C)C` (stereo not given in full), the activity change, negative = inhibition in experiment [1] is -9.49% [at 19.1 µM]; in experiment [2], 4.93% [at 10.7 µM].
